Assay outcomes (PubChem)
PD-1 reversal: reversal of PD-1 mediated T-cell inhibition | primary human CD4 T cells, PD-L1 beads, CellTiter-Glo 96 h | activation, % (no concentration beside the values) | 29,000 tested, under 10 active | AID 2316; call rule not given here
NOMO-1 viab: STK33 inhibitor candidate reducing NOMO-1 cell viability. 37,000 compounds, 7.5% hits. inhibition, % (test concentration not listed). NOMO-1 AML viability, CellTiter-Glo luminescence, 72 h. AID 2330; in the data active means inhibition above about 80%; inconclusive means no clear call, values can overlap the other calls
STK33 kin inh: blocks human STK33 kinase activity; inhibition, % at 12.5 µM; ADP-Glo luminescence, MBP substrate; 27,000 compounds, 0.44% hits; in the data active means inhibition above about 20%; inconclusive means no clear call, values can overlap the other calls
Target sequence (Q9BYT3 whole entry, looked up): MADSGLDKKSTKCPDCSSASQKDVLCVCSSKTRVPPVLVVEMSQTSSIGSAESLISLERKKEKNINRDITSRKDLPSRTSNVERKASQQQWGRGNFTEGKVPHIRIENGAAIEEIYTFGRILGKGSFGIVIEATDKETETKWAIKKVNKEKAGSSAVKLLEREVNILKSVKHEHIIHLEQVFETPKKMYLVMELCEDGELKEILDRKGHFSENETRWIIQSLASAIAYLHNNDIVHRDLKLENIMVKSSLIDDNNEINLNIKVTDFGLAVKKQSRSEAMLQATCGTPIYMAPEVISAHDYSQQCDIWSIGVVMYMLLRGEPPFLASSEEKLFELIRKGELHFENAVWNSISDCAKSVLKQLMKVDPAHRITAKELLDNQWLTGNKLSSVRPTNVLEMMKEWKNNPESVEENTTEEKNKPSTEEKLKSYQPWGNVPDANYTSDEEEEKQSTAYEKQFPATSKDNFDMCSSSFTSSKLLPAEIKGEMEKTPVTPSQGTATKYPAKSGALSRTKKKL
Numbers stand for hits; . = inactive; ? = inconclusive; / = not tested or not shown. Shown is part of a subset that was picked to be rich in hits.

SMILES	PD-1 reversal	NOMO-1 viab	STK33 kin inh
C[C@H](CO)N1C[C@H](C)[C@H](CN(C)Cc2ccc3c(c2)OCO3)Oc2ccc(NC(=O)CCCCCC(=O)Nc3ccccc3N)cc2CC1=O	.	132	/
O=C(CSc1nc2ccccc2c(=O)n1-c1ccccc1)Nc1ccc(F)c(Cl)c1	/	.	.
Cc1c(Cl)cccc1NC(=O)COc1ccc(C(=O)Nc2cccc(C(F)(F)F)c2)cc1	.	.	.
O=C(COc1ccccc1[N+](=O)[O-])Nc1ccc2oc(-c3ccc(Br)cc3)nc2c1	/	.	.
C[C@@H]1CN([C@H](C)CO)C(=O)Cc2cc(NC(=O)CCC(F)(F)F)ccc2O[C@H]1CN(C)Cc1ccc(C(=O)Nc2ccccc2N)cc1	.	.	/
Cc1cc(C)cc(NC(=O)COc2ccc(N3CC(C(N)=O)CC3=O)cc2)c1 (stereo not given)	.	.	.
O=S(=O)(N[C@@H]1CCCN(Cc2cccc(OCCO)c2)C1)c1ccccc1	/	/	.
C/C1=C/CC(=O)[C@@H](C)C[C@H]2OC(=O)C(CO)=C2CC1	.	.	.
N#C/C(=C\c1ccc(O)c(O)c1)C(=O)c1ccc(O)c(O)c1	.	.	31
COC(=O)CSc1nnc(-c2cc(OC)c(OC)c(OC)c2)n1C	.	.	.
CC(C)C(NS(=O)(=O)c1ccc(Oc2ccccc2Cl)cc1)C(=O)O (stereo not given)	/	.	.
Cc1ccc(S(=O)(=O)Nc2ccc3c(c2)C(=O)N([C@H](C)CO)C[C@H](C)[C@H](CN(C)C(=O)Nc2cccc4ccccc24)OCCCC[C@@H](C)O3)cc1	.	110.9	.
C[C@H](CO)N1C[C@H](C)[C@H](CN(C)Cc2ccc(Cl)c(Cl)c2)Oc2c(NC(=O)c3ccc(-c4nccs4)cc3)cccc2C1=O	.	108.1	/
O=S(=O)(c1ccc(Br)cc1)N1CCCCCC1	.	.	/
COc1cccc(NC(=O)CSc2nnc(-c3ccc(Cl)cc3)n2-c2cccc(C)c2)c1	.	123	.
Cc1c(NC(=S)NCCc2c[nH]c3ccccc23)c(=O)n(-c2ccccc2)n1C	.	.	.
CSc1sc(C(=O)Sc2ccccc2)c2c1S(=O)(=O)N(C)c1ccccc1-2	.	121	/
NC(=O)c1c(NC(=O)COc2ccc(Cl)cc2Cl)sc2c1CCCC2	/	.	.
C[C@@H]1CN([C@@H](C)CO)C(=O)Cc2cc(NC(=O)c3ccncc3)ccc2O[C@@H]1CN(C)Cc1ccccc1	.	.	.
C[C@@H]1CN([C@H](C)CO)C(=O)c2cc(NC(=O)Nc3ccc(F)cc3)ccc2O[C@H]1CN(C)C(=O)Nc1ccc(C(F)(F)F)cc1	.	.	/
C[C@@H]1CN([C@@H](C)CO)C(=O)Cc2cc(NC(=O)Nc3ccc(C(F)(F)F)cc3)ccc2O[C@@H]1CN(C)C(=O)NC1CCCCC1	.	113	.
NC(=O)c1ccc(NCc2cccnc2)c([N+](=O)[O-])c1	.	.	.
O=C(CSc1nnc(-c2cccnc2)n1C1CCCCC1)Nc1ccc(Cl)cc1	.	.	.
CCCN(CCC)S(=O)(=O)c1ccc(C(=O)NN)cc1	.	.	/
COc1ccc(-c2nn(-c3ccccc3)cc2C(=O)NCC(=O)c2ccccc2)cc1OC	/	.	.
SMILES	PD-1 reversal	NOMO-1 viab	STK33 kin inh
O=C1CC(c2ccccc2)N(c2cccc(C(F)(F)F)c2)C(=S)N1 (stereo not given)	.	.	/
C[C@H](CO)N1C[C@H](C)[C@H](CN(C)Cc2ccc(Cl)c(Cl)c2)Oc2c(NC(=O)C3CCCCC3)cccc2C1=O	.	92.2	/
C[C@H]1CN([C@@H](C)CO)C(=O)Cc2cc(NC(=O)Nc3ccc(C(F)(F)F)cc3)ccc2O[C@H]1CN(C)Cc1ccc(C(=O)Nc2ccccc2N)cc1	.	127	/
COc1ccccc1CCNC(=O)c1cc(-c2ccc(C)o2)nc2ccccc12	/	.	.
Cc1cccc(NC(=O)c2ccc(OCC(=O)Nc3ccc(Cl)c(Cl)c3)cc2)c1C	/	.	.
O=C(CSc1nnc(-c2cccc(Cl)c2)n1-c1ccccc1)Nc1ccccc1-c1ccccc1	.	142	.
C[C@H]1CN([C@@H](C)CO)C(=O)c2cc(NC(=O)NC3CCCCC3)ccc2O[C@H]1CN(C)Cc1ccc(C(=O)Nc2ccccc2N)cc1	.	.	/
Cn1c(SCC(=O)Nc2ccc(F)cc2)nnc1-c1ccc([N+](=O)[O-])cc1	.	.	27
CN1C2=C(C(=O)CC(C)(C)C2)C(c2ccccc2OCC(=O)Nc2ccc(F)cc2)C2=C1CC(C)(C)CC2=O	.	.	.
COc1ccc(C(Nc2ccccn2)c2cc(Cl)c3cccnc3c2O)cc1[N+](=O)[O-] (stereo not given)	/	113	.
CCCn1c(-c2ccc(F)cc2)n[nH]c1=O	.	.	/
CCn1c(SCC(=O)Nc2ccccc2Br)nnc1-c1ccccc1	.	.	.
COC(=O)COc1ccc(S(=O)(=O)NC2CCCCCC2)cc1	.	119	.
N[C@@H](CO)CSCc1ccccc1	.	.	.
COc1ccc(S(=O)(=O)N(C)CC(=O)Nc2ccccc2)cc1Cl	.	.	.
CC(C)NC(=O)Nc1cccc2c1O[C@H](CN(C)Cc1ccc(C(=O)Nc3ccccc3N)cc1)[C@H](C)CN([C@@H](C)CO)C2=O	.	139	/
CC(C)OC(=O)n1c(=S)oc2ccccc21	.	.	/
COc1nnc(-c2ccc(N3CCOCC3)c(NS(=O)(=O)c3ccc(Cl)cc3)c2)c2ccccc12	.	.	.
COc1ccc(C)cc1CN1CCC(CNC(=O)Nc2cc(Cl)ccc2C)CC1	.	122	.
C[C@@H]1CN([C@@H](C)CO)C(=O)Cc2cc(NS(=O)(=O)c3ccc(Cl)cc3)ccc2O[C@@H]1CN(C)Cc1ccc(Cl)c(Cl)c1	.	124	.
C[C@H]1CN([C@@H](C)CO)C(=O)Cc2cc(NC(=O)Nc3ccc4c(c3)OCO4)ccc2O[C@@H]1CN(C)Cc1ccc(C(F)(F)F)cc1	.	?	.
C[C@H]1CN([C@@H](C)CO)C(=O)Cc2cc(NS(=O)(=O)c3cccs3)ccc2O[C@@H]1CN(C)Cc1ccc(-c2ccccc2)cc1	/	89.2	/
COc1cc(COc2cc(N)c(Cl)cc2C(=O)CCC2CCN(CCNS(C)(=O)=O)CC2)cc(OC)c1	.	143	.
O=C(COc1ccc2ccccc2c1Br)NCc1cccnc1	.	.	.
C[C@H]1CN([C@@H](C)CO)C(=O)c2cccc(NC(=O)Nc3ccc4c(c3)OCO4)c2O[C@@H]1CN(C)Cc1ccc(C(F)(F)F)cc1	.	110	/
CC1(C)CC[C@]2(C(=O)O[C@@H]3O[C@H](CO)[C@@H](O)[C@H](O)[C@H]3O)CC[C@]3(C)C(=CCC4[C@@]5(C)C[C@@H](O)[C@H](O)[C@](C)(CO)C5CC[C@]43C)C2[C@@H]1O (stereo not given in full)	.	120	.
S=c1nc[nH]c2c1nnn2Cc1ccccc1Cl	.	.	/
Cc1ccc2c(c1)NC(C(F)(F)F)(C(F)(F)F)NC2=O	.	.	/
Cc1ccc(-n2c(C)nnc2SCC(=O)Nc2ccc(Cl)cc2Cl)cc1	/	.	.
